Source: PubChem BioAssay (NCI)
This is part of a sample that, as a whole, favours compounds with a hit. Of some 79,000 tested, about 15% had one in any assay. A number with no mark means an inactive call. Activity calls are given as the source filed them. No stated cut-off is given here; in the data, active means growth inhibition above about 70%; inactive means the rest.

Experiment: NCI Yeast Anticancer Drug Screen. Data for the CLN2oe strain (AID 163);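 further: 0% = growth of vehicle-only control cultures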
Conditions: S. cerevisiae CLN2oe strain, active compounds read high
Experimental: Growth inhibition of yeast strains with defined genetic alterations is measured as a screen for potential anti-cancer activity. Selected strains with alterations in DNA damage repair or cell cycle control were exposed to compounds and growth inhibition was measured relative to vehicle treated controls. The strain used in this assay is CLN2oe

Structure (SMILES)	growth inhibition (at 1.2 µM) [%]	growth inhibition (at 3.7 µM)	growth inhibition (at 11.0 µM)	growth inhibition (at 33.0 µM)	growth inhibition (at 100.0 µM)
COc1cc(NCCCCNCC(C)(C)C)c2ncccc2c1	0	2%	12%	25%	39%
CCCCCCC1OCC(O)C(OCCCC)O1 (stereo not given)	-5	-3%	-12%	-8%	-7%
O=C(O)c1ccc2cc(Cl)c3ccccc3c2c1	-10	-13%	23%	41%	57%
O=C1c2ccccc2C(=O)c2c(O)c(NCCNCCO)cc(O)c21	21	33%	29%	82% (active)	93% (active)
Cc1ccc(S(=O)(=O)N/N=C/C(Br)=C(/Br)C(=O)O)cc1	3	8%	21%	54%	43%
OC(Cc1cccc2ccccc12)CN1CCC(c2ccccc2)CC1 (stereo not given)	63	74% (active)	86% (active)	94% (active)	97% (active)
CC(C)C(=O)CC(Sc1ccc(N)cc1)c1ccccc1 (stereo not given)	-2	-13%	-7%	20%	35%
CCN(CC)CCC(=O)Nc1ccc2sc3ccccc3c(=O)c2n1	0	-13%	-5%	6%	8%
